Results: PubChem BioAssay (NCI)
Compounds without any hit were thinned out: in the full panel of roughly 83,000, 20% have a hit.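 Values shown are percent growth following 48 h exposure of cells in 96-well plates to a single concentration of compound; below 10 was considered active.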 Values without a mark were called inactive. Activity calls are given as the source filed them.

Experiments:
Test in all cases: NCI-60 one-dose screen, 48 h (100 = growth as untreated, 0 = no growth, -100 = all killed)
Conditions in all cases: 10 µM unless noted
SK-MEL-2 melanoma = test system: SK-MEL-2 melanoma
EKVX NSCLC = test system: EKVX NSCLC
SN12C renal = test system: SN12C renal
UO-31 renal = test system: UO-31 renal
TK-10 renal = test system: TK-10 renal
ACHN renal = test system: ACHN renal
CAKI-1 renal = test system: CAKI-1 renal
A498 renal = test system: A498 renal
CCRF-CEM leukemia = test system: CCRF-CEM leukemia
MOLT-4 leukemia = test system: MOLT-4 leukemia
SR leukemia = test system: SR leukemia
RPMI-8226 leukemia = test system: RPMI-8226 leukemia
OVCAR-8 ovarian = test system: OVCAR-8 ovarian
OVCAR-5 ovarian = test system: OVCAR-5 ovarian
OVCAR-4 ovarian = test system: OVCAR-4 ovarian
SK-OV-3 ovarian = test system: SK-OV-3 ovarian
IGROV1 ovarian = test system: IGROV1 ovarian
OVCAR-3 ovarian = test system: OVCAR-3 ovarian
HS 578T breast = test system: HS 578T breast
NCI/ADR-RES ovarian = test system: NCI/ADR-RES ovarian

SMILES | growth (SK-MEL-2 melanoma) [%] | growth (EKVX NSCLC) [%] | growth (SN12C renal) | growth (UO-31 renal) [%] | growth (TK-10 renal) [%] | growth (ACHN renal) [%] | growth (CAKI-1 renal) [%] | growth (A498 renal) | growth (CCRF-CEM leukemia) [%] | growth (MOLT-4 leukemia) [%] | growth (SR leukemia) | growth (RPMI-8226 leukemia) | growth (OVCAR-8 ovarian) [%] | growth (OVCAR-5 ovarian) [%] | growth (OVCAR-4 ovarian) [%] | growth (SK-OV-3 ovarian) [%] | growth (IGROV1 ovarian) [%] | growth (OVCAR-3 ovarian) | growth (HS 578T breast) [%] | growth (NCI/ADR-RES ovarian)
COc1ccc(Cn2cc(C(=O)Nc3cccnc3Nc3ccccc3)nn2)cc1 | 107 | 92.8 | 86.5% | 70.9 | 95.1 | 105 | 88.4 | 117% | 108 | 93.5 | 94.9% | 96.3% | 101 | 107 | 95 | 112 | 102 | 118% | 94.1 | 89.8%
O=C([C@H]1C[C@H]1c1ccc(S(F)(F)(F)(F)F)cc1)N1CCN(c2cc(Cl)ccc2C(F)(F)F)CC1 | 91.7 | 91.9 | 101% | 67.8 | 93.6 | 93.4 | 67.3 | 94.4% | 96.4 | 76.9 | 88.1% | 75.8% | 92.2 | 95.3 | 90.7 | 79.1 | 73.3 | 100% | 91.4 | 95.5%
Cc1nc2sc(C(=O)Nc3cccc(Cl)c3C)c(N)c2cc1C(O)c1ccccc1 (stereo not given) | 38.9 | 41.6 | 9.22% (active) | 40.6 | 49.7 | 22.5 | 30.9 | -11.6% (active) | 20.4 | 13 | 7.23% (active) | 8.08% (active) | 11.8 | 37.5 | 55.6 | 32.9 | 21.8 | 4.1% (active) | 23.4 | 3.99% (active)
